Experiment [1] can be described thus: NCI Yeast Anticancer Drug Screen. Data for the rad50 strain (AID 155).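 Further: 0% = growth of vehicle-only cultures of the same strain.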 Conditions: S. cerevisiae rad50 strain growth inhibition; at 50.0 µM; hits give high values. The method, boiled down:
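DNA repair mutant yeast, compound exposure, growth read-out; inhibition is taken relative to vehicle.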

The nature of experiment [2]: NCI Yeast Anticancer Drug Screen. Data for the mec2-1 strain (AID 157). Conditions: S. cerevisiae mec2-1 strain, at 50.0 µM, hits give high values. In short, it runs like this:
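Vehicle-treated cultures served as reference for growth inhibition of compound-exposed mec2-1 yeast.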

Experiment [3] can be described thus: NCI Yeast Anticancer Drug Screen. Data for the sgs1 mgt1 strain (AID 161).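 Further: 0% = growth of cultures given vehicle only.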 Conditions: S. cerevisiae sgs1 mgt1 strain, at 50.0 µM, hits give high values. In short, it runs like this: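 Read-out: growth inhibition vs vehicle controls. Cells: mutant yeast strain deficient in DNA damage repair.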
Experiment [4] can be described thus: NCI Yeast Anticancer Drug Screen. Data for the cln2 rad14 strain (AID 165).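 Further: 0% = growth equal to vehicle treated cultures.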 Conditions: S. cerevisiae cln2 rad14 strain, at 50.0 µM, hits give high values. In short, it runs like this: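 Each compound was tested on cln2 rad14 yeast. Inhibition of growth was calculated against vehicle-exposed controls.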
Experiment [5] is described as follows: NCI Yeast Anticancer Drug Screen. Data for the bub3 strain (AID 167). Conditions: S. cerevisiae bub3 mutant strain, at 50.0 µM, hits give high values. In short, it runs like this: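 In this screen, a yeast mutant lacking normal mitotic checkpoint function is challenged with compound. Relative growth versus vehicle gives the inhibition value.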
Experiment [6] can be described thus: NCI Yeast Anticancer Drug Screen. Data for the mlh1 rad18 strain (AID 175). Conditions: S. cerevisiae mlh1 rad18 strain growth inhibition; at 50.0 µM; hits give high values. The method, boiled down:
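Vehicle-treated cultures served as the reference for growth inhibition in a yeast strain carrying DNA damage repair alterations exposed to each compound.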

This is part of a sample that, as a whole, favours compounds with a hit. Of some 79,000 tested, about 15% had one in any assay. Unmarked numbers belong to inactive results. Calls of active or inactive are those of the source. No stated cut-off is given here; in the data, active means growth inhibition above about 70%; inactive means the rest.

The text below walks through data of PubChem BioAssay (NCI).

For the compound `CCOC(=O)CCC[Si](CC)(CC)CC`, the growth inhibition in experiment [1] is 13.9%; in experiment [2] it was 12.3%; in experiment [3] it was 1.5%; in experiment [4], -22.1%; in experiment [5], -15%; in experiment [6], 5.9%.

With `CCCCCCCC/C=C\CCCCCCCC(N)=O`, the growth inhibition in experiment [1] is -20.9%; in experiment [2] it was -34.6%; in experiment [3], -11.5%; in experiment [4], -53%; in experiment [5], -21.1%; in experiment [6], -50%.

For the compound `Cc1ccc2c(c1)NC(c1ccc(C(=O)O)cc1)c1cccn1-2` (stereo unspecified), the growth inhibition in experiment [1] was 29.7%; in experiment [2], 8.95%; in experiment [3], 0.45%; in experiment [4], 7.7%; in experiment [5], 19.3%; in experiment [6], 23.2%.

On to `CCCCCCCCCCCCSCC(=O)O`, for which the growth inhibition was -16.8% in experiment [1]; 10.8% in experiment [2]; 14.2% in experiment [3]; -82.8% in experiment [4]; 39% in experiment [5]; -25.8% in experiment [6].

In the case of `CCCCCCCCCCCCCCCCCC[N+](CCCC)(CCCC)CCCCCCCCCCCCCCCCCC` (tested in a mixture with another compound), the growth inhibition in experiment [1] is 3.45%; in experiment [2] it was 7.25%; in experiment [3] it was 1.7%; in experiment [4], -10%; in experiment [5], 1.5%; in experiment [6], 4.3%.

Take `O=C(O)c1ccc(/C=N/NC(=O)C(O)(c2ccccc2)c2ccccc2)cc1`: the growth inhibition is 8.3% in experiment [1]; -21.9% in experiment [2]; -18.9% in experiment [3]; 11.7% in experiment [4]; -10.4% in experiment [5]; -9.65% in experiment [6].

Consider `CC(Oc1ccccc1-c1ccccc1)C(=O)O` (stereo unspecified), for which the growth inhibition was 6.95% in experiment [1]; -22.2% in experiment [2]; -5.9% in experiment [3]; 5.45% in experiment [4]; -1.9% in experiment [5]; 15.1% in experiment [6].

For the compound `CC(C)(O)C1COC2=C1C(=O)c1ccccc1C2=O` (stereo unspecified), the growth inhibition was 11.8% in experiment [1]; -10.2% in experiment [2]; 24.6% in experiment [3]; 12.6% in experiment [4]; 7.2% in experiment [5]; -35.9% in experiment [6].

For the compound `O=c1c2cc([N+](=O)[O-])ccc2n2n1Cc1ccccc1CC2`, the growth inhibition in experiment [1] was -12.8%; in experiment [2] it was -0.9%; in experiment [3], -6.5%; in experiment [4], 21.5%; in experiment [5], 18.5%; in experiment [6], -16.4%.

In the case of `COc1ccc2c(c1)OC1(OCCO1)[C@@H]1C2CC[C@@]2(C)C1CCC21OCCO1` (stereo partly specified), the growth inhibition in experiment [1] is 48.2%; in experiment [2], 17.9%; in experiment [3], 38.9%; in experiment [4] it was 28.8%; in experiment [5], 15.8%; in experiment [6] it was 58.5%.

`c1ccc(CN2CCC(N3CCCC3)CC2)cc1`: the growth inhibition in experiment [1] was -22.7%; in experiment [2] it was -26.1%; in experiment [3], -22%; in experiment [4], 10.7%; in experiment [5], -23.3%; in experiment [6], -29.9%.

As to `CCOC(=O)OCCCc1ccccc1`, the growth inhibition in experiment [1] was -8.95%; in experiment [2], -2.95%; in experiment [3], -8.8%; in experiment [4], -15.4%; in experiment [5], -7.55%; in experiment [6], -6.8%.

As for `Cc1ccc(NC(=O)N2CC2(C)C)cc1NC(=O)N1CC1(C)C`, the growth inhibition in experiment [1] was 0.2%; in experiment [2], 0.55%; in experiment [3] it was 2.8%; in experiment [4] it was -1.6%; in experiment [5], 1.2%; in experiment [6] it was 4.9%.

For `O=C(O)c1ccccc1Nc1ccccc1[N+](=O)[O-]`, the growth inhibition in experiment [1] is -4%; in experiment [2], 22.5%; in experiment [3] it was 17.2%; in experiment [4] it was 8.15%; in experiment [5] it was 27.1%; in experiment [6], 17.6%.

`Cc1cc(S(=O)(=O)Nc2nc3ccccc3[nH]2)c(S)cc1Cl`: the growth inhibition was 19.9% in experiment [1]; 13.2% in experiment [2]; 23.9% in experiment [3]; 23.4% in experiment [4]; 5.55% in experiment [5]; 40.6% in experiment [6].

In the case of `N#Cc1c(-c2ccccc2)nc(-c2ccccc2)sc1=S`, the growth inhibition is 12.1% in experiment [1]; -0.7% in experiment [2]; 42% in experiment [3]; 4.55% in experiment [4]; 48.1% in experiment [5]; 73.8% (active) in experiment [6].

Consider `CCCCC(CC)CC#N` (stereo unspecified), for which the growth inhibition is 6.15% in experiment [1]; -20.1% in experiment [2]; 21.1% in experiment [3]; 6.05% in experiment [4]; -4.35% in experiment [5]; 10.7% in experiment [6].

Take `O=C(c1ccccc1)C1C(c2ccccc2)N1C(=O)c1ccccc1` (stereo unspecified): the growth inhibition in experiment [1] is 9.8%; in experiment [2], 16.4%; in experiment [3], 6.35%; in experiment [4] it was -1.3%; in experiment [5] it was 35.6%; in experiment [6], 12.9%.

Consider `COc1cc2c(cc1OC)C(C(CBr)CBr)N(C1CCCC1)CC2` (stereo unspecified), for which the growth inhibition was -8.2% in experiment [1]; -15.3% in experiment [2]; 13.6% in experiment [3]; -19.9% in experiment [4]; -12.4% in experiment [5]; 11.6% in experiment [6].

For the compound `CC(=O)/C(=C/n1c(=S)sc2ccccc21)C(=O)Nc1ccccc1C`, the growth inhibition in experiment [1] was -3.75%; in experiment [2], 0.9%; in experiment [3], 54.4%; in experiment [4], 15.9%; in experiment [5], 9.2%; in experiment [6], 41.6%.

For the compound `Clc1ccc(CSc2cnnc(Cl)c2SCc2ccc(Cl)cc2)cc1`, the growth inhibition in experiment [1] is 8.1%; in experiment [2], -4.5%; in experiment [3], 8.2%; in experiment [4], 22.8%; in experiment [5], -2.15%; in experiment [6], 3.05%.
